For one sequence, binding signal results are on record in PMC7862700, “An all-to-all approach to the identification of sequence-specific readers for epigenetic DNA modifications on cytosine”.

Test in all cases: DAPPL (digital affinity profiling via proximity ligation, sequencing); 10 mM Tris-HCl pH 7.5, 50 mM NaCl, 1 mM DTT, 4% glycerol, room temperature, 30 min; GST-TFs on glutathione beads, 16-mer random dsDNA library, 0.1% formaldehyde crosslink after washing; high values mean tight binding
For experiment [1], the target named is T1, FEV (Homo sapiens, UniProt Q99581 1-238).
T1 sequence: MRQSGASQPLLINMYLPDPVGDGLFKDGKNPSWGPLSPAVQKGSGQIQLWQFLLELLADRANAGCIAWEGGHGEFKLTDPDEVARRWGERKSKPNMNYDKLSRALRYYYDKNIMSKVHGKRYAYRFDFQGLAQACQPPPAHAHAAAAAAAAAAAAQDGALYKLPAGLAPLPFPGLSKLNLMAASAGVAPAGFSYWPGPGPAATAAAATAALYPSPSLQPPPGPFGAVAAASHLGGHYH
The note with it: protein: recombinant; tags: N-terminal GST; dsDNA, one strand shown. In short, it runs like this: (§1)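 Pools of DNA-barcoded human transcription factors, expressed in yeast as GST fusions on glutathione beads and combined with a tag-only sample, were incubated with 200 nmole of a 16-mer random double-stranded DNA library. Incubation took 30 min at room temperature in Tris/NaCl/DTT/glycerol buffer and was followed by washing, 0.1% formaldehyde crosslinking, proximity ligation (BsaI/T4 ligase, 1 h, 37 °C), PCR amplification and sequencing on an Illumina NextSeq500. Binding signal is the ratio of a hexamer's read frequency for a factor to its frequency for the tag-only sample.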

Experiment [2] addresses ETV5 (Homo sapiens, UniProt P41161 1-510). The following applies: protein: recombinant; tags: N-terminal GST; dsDNA, one strand shown. In short, it runs like this: as §1
Experiment [3] concerns the target HSF1 (Homo sapiens, UniProt Q00613 1-529). The note with it: protein: recombinant; tags: N-terminal GST; chain copies: 3; dsDNA, one strand shown. In short, it runs like this:
as §1

Experiment [4] concerns the target T2, SPIC (Homo sapiens, UniProt Q8N5J4 1-248).
T2 sequence: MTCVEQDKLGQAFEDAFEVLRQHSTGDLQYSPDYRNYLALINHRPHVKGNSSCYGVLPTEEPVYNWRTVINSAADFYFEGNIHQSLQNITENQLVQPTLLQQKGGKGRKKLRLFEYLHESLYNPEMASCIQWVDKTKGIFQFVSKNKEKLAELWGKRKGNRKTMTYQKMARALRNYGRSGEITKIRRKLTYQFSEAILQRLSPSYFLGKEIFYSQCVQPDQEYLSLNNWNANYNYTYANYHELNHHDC
The note with it: protein: recombinant; tags: N-terminal GST; dsDNA, one strand shown. In short, it runs like this:
as §1

The target in experiment [5] is ELF4 (Homo sapiens, UniProt Q99607 1-663). The note with it: protein: recombinant; tags: N-terminal GST; dsDNA, one strand shown. In short, it runs like this: as §1
The target of experiment [6] is T3, ELK4 (Homo sapiens, UniProt P28324-2 1-405).
T3 sequence: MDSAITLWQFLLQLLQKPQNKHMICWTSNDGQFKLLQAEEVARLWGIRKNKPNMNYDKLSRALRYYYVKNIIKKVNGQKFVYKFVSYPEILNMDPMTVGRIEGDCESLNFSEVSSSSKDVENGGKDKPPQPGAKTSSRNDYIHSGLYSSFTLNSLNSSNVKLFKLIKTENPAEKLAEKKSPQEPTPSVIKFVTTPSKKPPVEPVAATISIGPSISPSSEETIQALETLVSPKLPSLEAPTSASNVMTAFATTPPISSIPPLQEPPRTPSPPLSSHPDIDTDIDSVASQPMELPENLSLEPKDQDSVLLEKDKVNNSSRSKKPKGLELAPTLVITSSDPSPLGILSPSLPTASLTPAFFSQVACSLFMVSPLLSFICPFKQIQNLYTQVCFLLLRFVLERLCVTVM
The note with it: protein: recombinant; tags: N-terminal GST; dsDNA, one strand shown. Summed up:
as §1

The target in experiment [7] is T4, ETV2 (Homo sapiens, UniProt O00321 1-342).
T4 sequence: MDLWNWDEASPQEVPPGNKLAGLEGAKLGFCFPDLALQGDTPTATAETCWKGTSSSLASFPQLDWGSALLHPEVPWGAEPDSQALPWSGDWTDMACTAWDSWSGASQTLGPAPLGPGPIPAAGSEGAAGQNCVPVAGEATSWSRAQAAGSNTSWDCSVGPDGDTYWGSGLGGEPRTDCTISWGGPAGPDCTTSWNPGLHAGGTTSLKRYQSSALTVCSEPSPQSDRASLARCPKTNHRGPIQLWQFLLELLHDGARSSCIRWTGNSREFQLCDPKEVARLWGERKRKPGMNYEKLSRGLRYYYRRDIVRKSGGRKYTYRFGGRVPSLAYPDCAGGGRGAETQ
The following applies: protein: recombinant; tags: N-terminal GST; dsDNA, one strand shown. In short, it runs like this:
as §1

Experiment [8] has as its target T5, ELF3 (Homo sapiens, UniProt P78545 1-371).
T5 sequence: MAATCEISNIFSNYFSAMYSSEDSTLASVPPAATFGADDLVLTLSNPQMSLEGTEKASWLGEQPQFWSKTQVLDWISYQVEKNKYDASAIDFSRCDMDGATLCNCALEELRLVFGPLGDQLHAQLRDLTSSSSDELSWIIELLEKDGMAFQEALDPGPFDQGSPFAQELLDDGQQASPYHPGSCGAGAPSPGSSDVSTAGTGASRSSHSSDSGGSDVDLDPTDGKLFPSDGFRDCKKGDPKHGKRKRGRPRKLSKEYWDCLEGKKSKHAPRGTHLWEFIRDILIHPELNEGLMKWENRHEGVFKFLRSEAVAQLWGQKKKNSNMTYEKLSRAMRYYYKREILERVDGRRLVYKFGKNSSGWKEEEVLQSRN
The following applies: protein: recombinant; tags: N-terminal GST; dsDNA, one strand shown. In short, it runs like this:
as §1

Experiment [9] concerns the target CRX (Homo sapiens, UniProt O43186 1-299). The following applies: protein: recombinant; tags: N-terminal GST; dsDNA, one strand shown. Summed up: as §1
Experiment [10] has as its target ETV1 (Homo sapiens, UniProt P50549 1-477). The following applies: protein: recombinant; tags: N-terminal GST; dsDNA, one strand shown. Summed up:
as §1

In experiment [11] the target is T6, ERF (Homo sapiens, UniProt P50548 1-548).
T6 sequence: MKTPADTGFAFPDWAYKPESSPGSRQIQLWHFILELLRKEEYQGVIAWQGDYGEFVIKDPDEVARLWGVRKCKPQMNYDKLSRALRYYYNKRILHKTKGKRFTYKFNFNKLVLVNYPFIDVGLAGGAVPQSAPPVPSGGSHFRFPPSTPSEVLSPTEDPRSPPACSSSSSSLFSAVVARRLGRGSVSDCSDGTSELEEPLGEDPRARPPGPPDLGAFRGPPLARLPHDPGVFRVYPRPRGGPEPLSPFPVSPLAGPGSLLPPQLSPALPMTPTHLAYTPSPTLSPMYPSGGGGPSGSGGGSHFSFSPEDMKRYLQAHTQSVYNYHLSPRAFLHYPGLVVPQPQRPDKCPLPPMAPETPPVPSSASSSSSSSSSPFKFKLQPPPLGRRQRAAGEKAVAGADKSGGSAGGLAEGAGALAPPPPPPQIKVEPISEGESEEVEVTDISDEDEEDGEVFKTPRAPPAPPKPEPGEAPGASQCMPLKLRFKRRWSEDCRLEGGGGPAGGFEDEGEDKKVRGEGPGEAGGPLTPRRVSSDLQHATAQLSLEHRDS
The following applies: protein: recombinant; tags: N-terminal GST; dsDNA, one strand shown. In short, it runs like this: as §1

Experiment [12] addresses T7, ETV3L (Homo sapiens, UniProt Q6ZN32 1-361).
T7 sequence: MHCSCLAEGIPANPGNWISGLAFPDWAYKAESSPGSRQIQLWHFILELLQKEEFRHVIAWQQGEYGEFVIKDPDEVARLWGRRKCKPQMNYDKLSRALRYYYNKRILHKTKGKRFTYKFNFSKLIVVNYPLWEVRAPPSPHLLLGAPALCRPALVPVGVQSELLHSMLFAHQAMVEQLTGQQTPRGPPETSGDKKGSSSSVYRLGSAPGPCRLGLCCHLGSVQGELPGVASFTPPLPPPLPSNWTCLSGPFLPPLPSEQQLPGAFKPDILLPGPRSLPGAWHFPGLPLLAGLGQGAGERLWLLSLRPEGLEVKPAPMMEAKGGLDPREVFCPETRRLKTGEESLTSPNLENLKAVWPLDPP
The following applies: protein: recombinant; tags: N-terminal GST; dsDNA, one strand shown. Summed up: as §1

In experiment [13] the target is T8, ETS2 (Homo sapiens, UniProt P15036 1-469).
T8 sequence: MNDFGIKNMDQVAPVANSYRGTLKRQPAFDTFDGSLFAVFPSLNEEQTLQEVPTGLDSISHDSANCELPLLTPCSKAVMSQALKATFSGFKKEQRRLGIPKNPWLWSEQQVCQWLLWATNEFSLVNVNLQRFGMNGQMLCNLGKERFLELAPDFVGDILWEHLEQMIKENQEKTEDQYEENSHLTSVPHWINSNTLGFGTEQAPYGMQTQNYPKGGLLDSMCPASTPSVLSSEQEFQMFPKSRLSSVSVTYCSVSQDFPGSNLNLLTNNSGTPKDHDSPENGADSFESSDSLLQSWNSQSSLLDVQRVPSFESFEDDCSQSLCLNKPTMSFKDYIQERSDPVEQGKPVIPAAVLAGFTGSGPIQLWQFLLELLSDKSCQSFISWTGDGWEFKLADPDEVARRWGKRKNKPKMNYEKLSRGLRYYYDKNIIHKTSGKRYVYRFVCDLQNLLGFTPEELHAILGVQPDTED
The note with it: protein: recombinant; tags: N-terminal GST; dsDNA, one strand shown. Summed up: as §1

Experiment [14] deals with T9, SPDEF (Homo sapiens, UniProt O95238 1-335).
T9 sequence: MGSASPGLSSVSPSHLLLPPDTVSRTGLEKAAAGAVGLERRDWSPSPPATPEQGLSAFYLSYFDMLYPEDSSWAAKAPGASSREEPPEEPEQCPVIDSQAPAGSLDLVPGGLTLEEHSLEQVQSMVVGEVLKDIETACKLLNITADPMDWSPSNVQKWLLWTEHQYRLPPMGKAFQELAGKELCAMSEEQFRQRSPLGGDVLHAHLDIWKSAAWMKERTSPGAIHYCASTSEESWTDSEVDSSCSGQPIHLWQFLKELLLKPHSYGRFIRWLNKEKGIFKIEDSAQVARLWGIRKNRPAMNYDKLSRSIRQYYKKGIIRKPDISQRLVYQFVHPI
The following applies: protein: recombinant; tags: N-terminal GST; dsDNA, one strand shown. Summed up:
as §1

Experiment [15] deals with T10, ETV7 (Homo sapiens, UniProt Q9Y603 1-341).
T10 sequence: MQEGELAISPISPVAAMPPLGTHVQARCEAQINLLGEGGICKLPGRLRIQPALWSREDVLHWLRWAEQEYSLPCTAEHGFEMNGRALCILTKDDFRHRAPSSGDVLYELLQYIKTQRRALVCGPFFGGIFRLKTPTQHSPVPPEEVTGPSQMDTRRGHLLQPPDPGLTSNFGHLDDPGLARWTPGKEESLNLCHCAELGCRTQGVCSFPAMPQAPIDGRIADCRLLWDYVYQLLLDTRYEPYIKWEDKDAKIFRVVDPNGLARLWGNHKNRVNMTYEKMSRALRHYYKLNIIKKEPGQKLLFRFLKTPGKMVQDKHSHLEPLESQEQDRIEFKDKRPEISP
The note with it: protein: recombinant; tags: N-terminal GST; dsDNA, one strand shown. Summed up:
as §1

In experiment [16] the target is T11, ELF5 (Homo sapiens, UniProt Q9UKW6-2 1-255).
T11 sequence: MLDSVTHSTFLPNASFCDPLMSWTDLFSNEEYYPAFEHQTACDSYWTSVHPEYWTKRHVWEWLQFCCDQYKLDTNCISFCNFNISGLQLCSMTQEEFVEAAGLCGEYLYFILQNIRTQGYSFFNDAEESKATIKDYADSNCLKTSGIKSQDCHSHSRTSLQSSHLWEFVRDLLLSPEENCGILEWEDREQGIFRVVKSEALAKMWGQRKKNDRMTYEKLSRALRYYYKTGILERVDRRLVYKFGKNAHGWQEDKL
The note with it: protein: recombinant; tags: N-terminal GST; dsDNA, one strand shown. Summed up: as §1

Experiment [17] concerns the target T12, ETV3 (Homo sapiens, UniProt P41162-2 1-143).
T12 sequence: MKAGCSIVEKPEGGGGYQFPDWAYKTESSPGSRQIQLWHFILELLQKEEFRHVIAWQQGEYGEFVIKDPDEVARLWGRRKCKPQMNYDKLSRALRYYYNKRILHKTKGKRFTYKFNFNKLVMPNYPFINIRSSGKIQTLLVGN
The note with it: protein: recombinant; tags: N-terminal GST; dsDNA, one strand shown. Summed up: as §1

In experiment [18] the target is ETV6 (Homo sapiens, UniProt P41212 1-452). The note with it: protein: recombinant; tags: N-terminal GST; dsDNA, one strand shown. In short, it runs like this: as §1
Chain of ETV6 (P41212 whole entry): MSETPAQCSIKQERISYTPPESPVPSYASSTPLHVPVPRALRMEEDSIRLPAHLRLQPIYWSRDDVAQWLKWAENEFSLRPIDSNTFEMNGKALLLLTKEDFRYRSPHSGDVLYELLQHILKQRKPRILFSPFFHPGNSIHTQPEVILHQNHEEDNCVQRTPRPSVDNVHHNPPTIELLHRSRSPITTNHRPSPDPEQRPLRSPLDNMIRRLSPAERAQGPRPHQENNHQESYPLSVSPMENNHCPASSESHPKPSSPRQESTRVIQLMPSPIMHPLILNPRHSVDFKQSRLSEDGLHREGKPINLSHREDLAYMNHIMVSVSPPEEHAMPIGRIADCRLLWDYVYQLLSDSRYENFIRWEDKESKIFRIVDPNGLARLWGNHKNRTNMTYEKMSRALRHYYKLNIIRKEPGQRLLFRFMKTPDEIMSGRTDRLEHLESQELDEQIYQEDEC

Chain of CRX (O43186 whole entry): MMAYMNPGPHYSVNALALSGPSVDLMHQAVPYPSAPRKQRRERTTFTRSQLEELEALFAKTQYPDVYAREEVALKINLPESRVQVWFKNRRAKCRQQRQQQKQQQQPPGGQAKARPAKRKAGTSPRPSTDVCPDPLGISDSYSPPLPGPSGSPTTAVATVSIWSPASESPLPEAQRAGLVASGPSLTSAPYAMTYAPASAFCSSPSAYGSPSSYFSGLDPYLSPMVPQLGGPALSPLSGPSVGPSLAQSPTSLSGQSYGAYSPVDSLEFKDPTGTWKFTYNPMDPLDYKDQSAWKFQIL
Chain of ETV1 (P50549 whole entry): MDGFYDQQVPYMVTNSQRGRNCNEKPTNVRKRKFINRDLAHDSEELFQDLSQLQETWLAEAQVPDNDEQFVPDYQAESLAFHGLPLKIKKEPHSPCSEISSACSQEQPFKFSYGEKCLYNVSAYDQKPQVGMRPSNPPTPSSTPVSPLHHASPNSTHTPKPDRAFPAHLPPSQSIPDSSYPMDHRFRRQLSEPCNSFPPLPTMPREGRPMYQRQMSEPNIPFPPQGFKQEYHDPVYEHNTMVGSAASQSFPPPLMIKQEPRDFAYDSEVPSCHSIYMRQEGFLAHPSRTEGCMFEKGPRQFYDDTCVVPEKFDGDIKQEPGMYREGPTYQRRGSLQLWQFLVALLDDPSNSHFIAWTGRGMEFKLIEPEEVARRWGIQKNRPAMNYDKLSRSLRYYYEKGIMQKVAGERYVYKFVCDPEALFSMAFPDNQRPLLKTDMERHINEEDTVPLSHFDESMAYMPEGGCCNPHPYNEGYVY
Chain of ETV5 (P41161 whole entry): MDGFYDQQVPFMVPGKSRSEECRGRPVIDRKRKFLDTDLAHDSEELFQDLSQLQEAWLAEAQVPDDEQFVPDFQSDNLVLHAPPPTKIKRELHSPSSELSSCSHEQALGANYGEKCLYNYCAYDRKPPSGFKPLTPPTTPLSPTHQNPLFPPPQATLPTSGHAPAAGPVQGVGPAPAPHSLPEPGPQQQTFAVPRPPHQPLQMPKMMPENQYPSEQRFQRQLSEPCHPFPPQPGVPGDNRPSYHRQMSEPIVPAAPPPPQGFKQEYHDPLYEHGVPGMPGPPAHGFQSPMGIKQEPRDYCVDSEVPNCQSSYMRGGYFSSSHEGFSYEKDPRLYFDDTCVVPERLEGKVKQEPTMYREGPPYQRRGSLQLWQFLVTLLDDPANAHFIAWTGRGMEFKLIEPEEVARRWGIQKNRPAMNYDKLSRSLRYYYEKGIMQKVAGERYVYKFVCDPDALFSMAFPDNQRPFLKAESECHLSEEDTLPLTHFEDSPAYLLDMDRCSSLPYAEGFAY
Chain of HSF1 (Q00613 whole entry): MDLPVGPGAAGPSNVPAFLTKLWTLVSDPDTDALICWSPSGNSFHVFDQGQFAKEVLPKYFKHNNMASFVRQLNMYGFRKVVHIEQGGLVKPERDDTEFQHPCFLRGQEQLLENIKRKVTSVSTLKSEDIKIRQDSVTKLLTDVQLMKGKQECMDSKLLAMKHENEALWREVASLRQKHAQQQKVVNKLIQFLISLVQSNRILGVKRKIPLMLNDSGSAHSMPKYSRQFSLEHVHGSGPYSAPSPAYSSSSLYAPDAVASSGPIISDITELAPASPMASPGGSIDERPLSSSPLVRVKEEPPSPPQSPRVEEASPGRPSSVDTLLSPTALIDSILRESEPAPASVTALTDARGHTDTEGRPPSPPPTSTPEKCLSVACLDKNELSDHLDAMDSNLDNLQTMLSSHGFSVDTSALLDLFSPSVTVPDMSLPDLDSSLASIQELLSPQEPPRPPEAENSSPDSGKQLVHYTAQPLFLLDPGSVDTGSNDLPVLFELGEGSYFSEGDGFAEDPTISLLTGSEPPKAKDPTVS
Chain of ELF4 (Q99607 whole entry): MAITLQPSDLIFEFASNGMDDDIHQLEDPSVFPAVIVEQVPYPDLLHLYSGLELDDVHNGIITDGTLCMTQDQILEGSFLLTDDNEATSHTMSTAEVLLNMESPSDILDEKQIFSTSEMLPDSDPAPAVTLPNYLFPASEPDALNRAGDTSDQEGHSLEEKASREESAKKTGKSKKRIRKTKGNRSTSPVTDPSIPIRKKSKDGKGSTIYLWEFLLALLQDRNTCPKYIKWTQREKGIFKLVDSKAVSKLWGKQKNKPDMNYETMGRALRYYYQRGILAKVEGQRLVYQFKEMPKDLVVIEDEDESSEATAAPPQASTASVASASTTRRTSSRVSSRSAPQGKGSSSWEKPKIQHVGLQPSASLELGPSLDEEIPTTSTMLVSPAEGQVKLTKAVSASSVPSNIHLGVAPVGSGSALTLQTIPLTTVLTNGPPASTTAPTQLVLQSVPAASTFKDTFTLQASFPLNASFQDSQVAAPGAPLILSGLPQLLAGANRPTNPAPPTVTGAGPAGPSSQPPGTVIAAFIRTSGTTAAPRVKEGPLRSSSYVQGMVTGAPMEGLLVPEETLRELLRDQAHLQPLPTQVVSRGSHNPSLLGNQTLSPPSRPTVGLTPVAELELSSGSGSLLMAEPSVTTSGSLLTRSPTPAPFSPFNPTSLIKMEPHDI

For the sequence ACATTA, the binding signal in [1] is 1.16 fold enrichment (6-mer frequency, TF over GST control); in experiment [2], 1.12 fold enrichment (6-mer frequency, TF over GST control); in experiment [3], 1.2 fold enrichment (6-mer frequency, TF over GST control); in experiment [4], 1.23 fold enrichment (6-mer frequency, TF over GST control); in experiment [5], 1.2 fold enrichment (6-mer frequency, TF over GST control); in experiment [6], 1.18 fold enrichment (6-mer frequency, TF over GST control). Further, the binding signal in experiment [7] was 1.25 fold enrichment (6-mer frequency, TF over GST control); in experiment [8] it was 1.14 fold enrichment (6-mer frequency, TF over GST control); in experiment [9], 1.38 fold enrichment (6-mer frequency, TF over GST control); in experiment [10], 1.29 fold enrichment (6-mer frequency, TF over GST control); in experiment [11], 1.21 fold enrichment (6-mer frequency, TF over GST control); in experiment [12], 1.15 fold enrichment (6-mer frequency, TF over GST control). For the same sequence, the binding signal was 1.19 fold enrichment (6-mer frequency, TF over GST control) in [13]; 1.12 fold enrichment (6-mer frequency, TF over GST control) in experiment [14]; 1.15 fold enrichment (6-mer frequency, TF over GST control) in experiment [15]; 1.1 fold enrichment (6-mer frequency, TF over GST control) in experiment [16]; 1.15 fold enrichment (6-mer frequency, TF over GST control) in experiment [17]; 1.16 fold enrichment (6-mer frequency, TF over GST control) in experiment [18].
